# From PubChem BioAssay (NCATS)
# Inconclusive results are not listed. Entries that show only a call come without a potency. The source made the active and inactive calls. Calls follow the shape of the dose curve; as a rule, active = well fitted curve in the direction sought with a large enough effect; inconclusive = small, poorly fitted or top-dose-only effect, or another doubt; inactive = no such curve, though single readings can be large; an effect the other way counts as inactive or inconclusive.
# Columns and labels:
# [1] = target: Aldehyde dehydrogenase, mitochondrial (Homo sapiens) (UniProt P05091); test: qHTS for Inhibitors of the Aldehyde Dehydrogenase Family (ALDH2) Primary screen (AID 2061308); also: nearly all actives have a fitted effect of over 55% in size
# [2] = target: Retinaldehyde dehydrogenase 3 (Homo sapiens) (UniProt P47895); test: qHTS for Inhibitors of the Aldehyde Dehydrogenase Family (ALDH1A3) Primary screen (AID 2061315)
Compound,Potency [1],Potency [2]
Cc1nc(N2CCOCC2)c2nc(-c3ccccc3)n(C(C)CN(C)C)c2n1 (stereo not drawn),inactive,inactive
O=C(Cc1ccccc1)Nc1ccc(S(=O)(=O)Nc2nccs2)cc1,inactive,inactive
Cc1nnc(-c2cnn(C)c2N)n1Cc1cncn1C,inactive,inactive
O=C(Nc1cncc(-c2cccnc2)c1)c1cccs1,inactive,inactive
Cc1cc(-c2ccccc2)n2ncc(C(=O)Nc3ccccc3Sc3ccccc3)c2n1,inactive,inactive
CC(=O)Nc1sc2c(c1C(=O)c1ccccc1)CCN(C(C)C)C2,inactive,inactive
CC(C)(C)OC(=O)N[C@@H](Cc1ccc(O[S+](=O)([O-])c2cccc3cnccc23)cc1)C(=O)N1CCN(c2ccccc2)CC1,inactive,inactive
FC1(F)Oc2ccc(-c3ccc4ncnc(NCc5cccs5)c4c3)cc2O1,inactive,inactive
COc1cccc(-c2ccc3ncnc(NCc4cccnc4)c3c2)c1,inactive,inactive
CC1CCC/C=C/C(=O)c2c(O)cc(O)cc2CC(=O)O1 (stereo not drawn),inactive,inactive
N#Cc1cnc(NS(=O)(=O)c2ccc(NC(=O)Cc3ccc(F)c(Cl)c3)cc2)s1,inactive,inactive
CC[C@@H]1C(=O)O[C@]23C=C[C@@H]4C(C(=O)OC)=CO[C@H](O[C@@H]12)[C@@H]43,inactive,inactive
CC1=C(CC(=O)O)c2cc(F)ccc2C1=Cc1ccc(S(C)(=O)=O)cc1,inactive,inactive
CC1=CC(=O)C2C(C)(C)CCC[C@]2(C)[C@H]1CC[C@H](C)CC(=O)O (stereo partly drawn),inactive,inactive
